# Screens as filed in PubChem.
# Only some compounds are listed: those with a hit (about 3.3% of all), similar ones and a draw of the others.
# PLK1 PBD inh: inhibitors of human PLK1 polo-box domain binding. P53350. Plk1 PBD binding of FITC phosphopeptide, fluorescence polarization. Potency, µM, inactives show max response, negative = inhibition, usual class: inhibitors. 360,000 compounds, 2.8% hits. AID 720504; further: potency means the concentration at half of the fitted maximal effect; series mostly up to about 57 µM; nearly all actives have a fitted effect of over 65% in size
# USP2a inh: USP2a (human) protease inhibition; O75604; USP2 core, Ub-CHOP2 coupled fluorogenic reporter, 485/531; Potency, µM (series often up to 38.3 µM), for the others: at the top dose activity change, negative = inhibition, actives largely listed as inhibitors; 330,000 compounds, 0.01% hits; AID 463254;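 further: potency means the concentration at half of the fitted maximal effect; plate controls were DMSO wells for no effect and full inhibition by NEM control for full effect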
#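 USP2 core (10nM final) preincubated 30min RT with compound in 20mM Tris-HCl pH 8.0, 2mM CaCl2, 2mM beta-mercaptoethanol, 0.05% CHAPS; 25nM Ub-CHOP2 plus 25nM reporter substrate added, fluorescence (Ex485/Em531) read after 60min.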
# WRN helicase inh: WRN helicase (human) inhibition; WRN helicase unwinding, fluorescent forked duplex, kinetic; Potency, µM (highest dose often 114 µM), for inactives: at the highest dose activity change, negative = inhibition, most hits filed as inhibitors; 360,000 compounds, 0.46% hits; AID 651768; further: potency means the concentration at half of the fitted maximal effect; nearly all actives have a fitted effect of over 55% in size
# Target sequence (Q14191 whole entry, looked up): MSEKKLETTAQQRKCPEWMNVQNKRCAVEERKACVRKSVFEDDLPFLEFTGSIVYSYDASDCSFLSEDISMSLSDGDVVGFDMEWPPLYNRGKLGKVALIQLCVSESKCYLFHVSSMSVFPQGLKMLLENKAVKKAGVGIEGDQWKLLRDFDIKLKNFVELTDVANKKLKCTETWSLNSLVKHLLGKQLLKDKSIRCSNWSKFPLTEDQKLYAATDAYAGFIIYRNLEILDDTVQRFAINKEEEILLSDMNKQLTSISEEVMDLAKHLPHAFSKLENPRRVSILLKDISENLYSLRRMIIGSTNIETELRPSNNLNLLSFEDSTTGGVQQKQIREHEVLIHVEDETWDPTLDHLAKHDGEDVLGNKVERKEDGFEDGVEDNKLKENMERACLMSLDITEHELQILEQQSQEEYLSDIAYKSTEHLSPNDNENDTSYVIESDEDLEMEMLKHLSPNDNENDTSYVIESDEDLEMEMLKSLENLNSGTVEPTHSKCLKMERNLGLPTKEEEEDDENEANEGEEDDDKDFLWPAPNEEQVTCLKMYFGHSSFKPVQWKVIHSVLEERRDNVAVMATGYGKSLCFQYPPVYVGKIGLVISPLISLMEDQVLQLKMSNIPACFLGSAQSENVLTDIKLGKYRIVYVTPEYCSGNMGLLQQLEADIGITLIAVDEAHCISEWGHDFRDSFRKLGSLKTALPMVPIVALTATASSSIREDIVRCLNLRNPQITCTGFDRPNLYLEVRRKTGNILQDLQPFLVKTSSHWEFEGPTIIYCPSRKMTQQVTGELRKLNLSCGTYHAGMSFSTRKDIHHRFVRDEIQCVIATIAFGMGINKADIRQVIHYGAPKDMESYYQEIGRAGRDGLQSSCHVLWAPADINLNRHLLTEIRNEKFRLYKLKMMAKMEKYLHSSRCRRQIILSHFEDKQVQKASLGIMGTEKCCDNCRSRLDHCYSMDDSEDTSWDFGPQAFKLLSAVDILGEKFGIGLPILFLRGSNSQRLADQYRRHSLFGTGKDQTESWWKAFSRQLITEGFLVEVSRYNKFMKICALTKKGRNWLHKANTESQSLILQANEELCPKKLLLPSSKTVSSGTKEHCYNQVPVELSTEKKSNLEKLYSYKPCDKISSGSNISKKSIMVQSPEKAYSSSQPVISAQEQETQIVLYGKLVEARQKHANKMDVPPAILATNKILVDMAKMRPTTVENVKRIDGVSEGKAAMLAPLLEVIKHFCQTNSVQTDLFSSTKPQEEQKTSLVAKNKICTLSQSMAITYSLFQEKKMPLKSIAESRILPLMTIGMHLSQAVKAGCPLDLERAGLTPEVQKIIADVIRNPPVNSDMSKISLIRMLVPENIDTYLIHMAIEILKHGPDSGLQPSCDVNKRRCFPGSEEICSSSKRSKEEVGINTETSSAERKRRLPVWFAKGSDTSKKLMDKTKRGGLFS
#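 Fluorescence dequenching readout, ex 525 nm/em 598 nm, kinetic mode: forked duplex DNA (100 nM final) with adjacent fluorophore and quencher unwound by WRN (20 nM final) with 2 mM ATP. Compound preincubation 15 min, room temperature.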
# PI5P4K alpha inh: PI5P4K alpha (human) kinase inhibition. P48426. PI5P4Kalpha enzyme, ADP-Glo luminescence, 60 min; stronger effect = lower value. max response, %. 330,000 compounds, 1.2% hits; active means max response of -50% or lower; inconclusive means between -30% and -50%; inactive means -30% or higher; further: value at the top dose of about 77 µM
#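 Reactions run in 0.038 M HEPES pH 7.4, 0.28 mM EGTA, 0.1% CHAPS and 5% DMSO, with PI5P4Kalpha, substrate, compound and 5 microM ATP final, one hour at room temperature. Readout is ADP-Glo luminescence.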
# USP1 inh: USP1/UAF1 (human) deubiquitinase inhibition; 390,000 compounds, 0.23% hits; AID 743255; Potency, µM (series often up to 57.1 µM), without a hit: top-dose activity change, negative = inhibition, actives largely listed as inhibitors; recombinant USP1/UAF1, Ub-Rhodamine cleavage fluorescence; further: potency means the concentration at half of the fitted maximal effect; nearly all actives have a fitted effect of over 60% in size
#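 In this screen, compounds sit with the deubiquitinase complex (1nM) for 15 min at room temperature before Ub-Rho is added at 150nM final. Fluorescence rise is then followed for 6 reads every 60 seconds.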
# * = called active by the depositor; ? = inconclusive; . = no result given; [ ] = another dose, or the depositor's remark. Unless noted, the call rests on the fitted dose curve; in most records, active means well fitted curve in the direction sought with a large enough effect; inconclusive means small, poorly fitted or top-dose-only effect, or another doubt; inactive means no such curve, though single readings can be large; an effect the other way counts as inactive or inconclusive. Unless noted, on the % scale 0 is the no-effect control and ±100 the full control effect.
SMILES,PLK1 PBD inh,USP2a inh,WRN helicase inh,PI5P4K alpha inh,USP1 inh
COc1ccc(NC(=O)Cn2c(=O)n(Cc3ccccc3)c(=O)c3oc4ccccc4c32)cc1Cl,.,.,.,.,7%
COCCn1nnnc1C(c1ccc(C)cc1)N1CCN(Cc2ccc3c(c2)OCO3)CC1 (centres undefined),24µM*,5%,16%,-14,-11%
O=C1C2CC=CCC2C(=O)N1CC(=O)N(Cc1ccccc1)C1CCS(=O)(=O)C1 (centres undefined),-1%,0%,2%,.,-10%
CCC(C(=O)OCC(=O)NC(=O)c1ccccc1)c1ccccc1 (centres undefined),-1%,1%,8%,4,-21%
COc1ccc(OC)c(-c2cc(C(=O)Nc3cccc(Cl)c3C)no2)c1,.,.,.,.,-11%
O=C(Nc1ccccc1C(=O)Nc1nnc(C(F)(F)F)s1)c1ccccc1Cl,27µM*,1%,-31%,-3,-3%
CCOC(=O)C1CCCN(c2cc(NCCCO)c([N+](=O)[O-])c3nonc23)C1 (centres undefined),.,0%,.,.,.
Cc1ccc(S(=O)(=O)N(C)CC(=O)N2CCN(C(=O)c3ccco3)CC2)cc1,3%,3%,4%,2,-12%
Cc1ccc(Cl)cc1NC(=O)c1cnn2c(C(F)F)cc(-c3ccccc3)nc12,.,.,.,.,-7%
O=Cc1cc(N=Nc2ccc(S(=O)(=O)O)cc2)ccc1O,-14%,.,?,-76*,-9%
CCOc1ccc(CNC(=O)Cc2ccc(NC(=O)N3CCSc4ncccc43)cc2)cc1,.,.,.,.,-3%
CCOC(=O)c1sc(N2C(=O)C(O)=C(C(=O)c3ccc(C)o3)C2c2cccc([N+](=O)[O-])c2)nc1C (centres undefined),24µM*,3%,-3%,-51*,?
CCOC(=O)CC(S(=O)(=O)c1ccccc1)S(=O)(=O)c1ccccc1,27µM*,.,3%,-3,-5%
CCC12CN3CC(C)(CN(C1)C3c1c[nH]c3ccc(OC)cc13)C2=O (centres undefined),.,.,.,.,-6%
Cc1ccc(C(=O)c2c(C)oc3c2C(=O)C(=O)c2ccccc2-3)cc1,?,2%,-35%,-13,14µM*
O=C(O)c1ccc(N2C(=O)/C(=C/c3ccc(-c4ccc([N+](=O)[O-])cc4)o3)C=C2c2ccccc2)cc1,12µM*,4%,56µM*,-94*,-14%
O=C(CCn1ccc2cc(S(=O)(=O)N3CCCC3)ccc21)NCc1ccccc1,?,-1%,-3%,7,-12%
COC(=O)CCC(=O)OC1(C)C(=O)C2=CN(C3CCCC3)C(c3ccc(OC)cc3)=CC2=C(Br)C1=O (centres undefined),?,13%,0%[11.6 µM],?,25µM*
O=C(Cc1ccccc1)NCc1n[nH]c(=S)n1-c1ccc(Br)cc1,11µM*,5%,-17%[57.1 µM],-26,-11%
COc1cccc(/C=N/NC(=O)c2cc3cc([N+](=O)[O-])ccc3s2)c1O,?,1%,35µM*,-20,-9%
CCOC(CN=c1nc(N(C)C)ss1)OCC,6.7µM*,.,?,7,-18%
CCc1ccccc1NC(=O)CN1C(=O)COc2ccc(S(=O)(=O)Nc3ccccc3)cc21,.,.,.,.,-1%
CCOC(=O)C1=C(Cc2ccc(F)cc2)C(=O)c2ccccc2C1=O,9.5µM*,5%,50µM*,.,-22%
O=C(c1cc(-c2ccc(Br)cc2)n[nH]1)N1CCN(S(=O)(=O)c2ccc(Br)s2)CC1,.,.,.,.,-1%
Cc1cc(C)n(-c2nc(C)nc(N)n2)n1,12µM*,0%,10%,-24,1%
SMILES,PLK1 PBD inh,USP2a inh,WRN helicase inh,PI5P4K alpha inh,USP1 inh
COCCn1c(N)c(C(=O)NCC2CCCO2)c2nc3ccccc3nc21 (centres undefined),-6%,-1%,-12%,11,25µM*
O=C(COc1ccc(Cl)cc1Cl)Nc1ccc(C(=O)OC2CCCCC2)cc1,.,.,.,.,-17%
Cc1cc(=O)[nH]c(SCC(=O)C23CC4CC(CC(C4)C2)C3)c1C#N,24µM*,-1%,-24%,.,-13%
CC(=O)N1CCN(c2nc(-c3ccco3)c3c(c2C#N)CC(C)(C)SC3)CC1,-29%,-2%,-25%,-24,-8%
COc1ccccc1NC(=O)CSc1ncc2c(n1)-c1ccccc1N(Cc1ccccc1C)S2(=O)=O,.,.,.,.,-25%
COC(=O)c1ccccc1N(C)S(C)(=O)=O,-1%,4%,7%,-1,-16%
CCc1ccc(/C=C2/C(=O)N(CC)C(=S)N2C)s1,24µM*,-1%,0%,8,2%
Cc1cc(C)[n+](-c2ccc(Oc3ccccc3)c(S(=O)(=O)[O-])c2)[nH]1,27µM*,1%,-16%,-16,-15%
CCOC(=O)c1ccc(NC(=O)Cn2ncc(Cl)c(Cl)c2=O)cc1,?,-2%,-20%[57.1 µM],-72*,-28%
COc1ccc2noc3c2c1C(=O)c1ccccc1-3,0.38µM*,.,?,-14,4µM*
Cc1ccc(Cl)cc1-n1ncc2c(N3CCN(Cc4ccccc4)CC3)ncnc21,.,.,.,.,-16%
O=C(COC(=O)C1CCN(S(=O)(=O)c2cc([N+](=O)[O-])ccc2Cl)CC1)Nc1ncc(Cl)cc1Cl,?,0%,?,-50*,-22%
Cc1ccccc1NC(=O)c1sc2nc(-c3ccncc3)ccc2c1N,.,.,.,.,-33%
O=C(NCc1ccccc1Cl)c1ccc(NC(=O)c2nsc3ccccc23)cc1,.,.,.,.,-5%
CCCn1nnc(NC(=S)NC(=O)/C=C/c2ccco2)n1,-14%,0%,?,-63*,-15%
NNC(=O)c1cc2ccccc2cc1O,-18%,0%,-8%,-52*,-7%
COCCCNC(=O)c1c(NC(=O)Cc2coc3cc(C)ccc23)sc2c1CCCC2,.,.,.,.,-18%
COc1ccccc1/C=N/NC(=O)c1ccc(-c2ccccc2)cc1,30µM*,1%,8%,-5,-30%
COC(=O)c1ccccc1NC(=O)CSc1n[nH]c(-c2cccnc2)n1,21µM*,2%,-1%,-21,1%
O=C(c1cccs1)N1CCCc2cc(NS(=O)(=O)c3ccc(Br)cc3)ccc21,.,.,.,.,-27%
Cc1ccccc1OCC(=O)NNC(=O)CSc1nc(N)cc(N)n1,21µM*,2%,0%[57.1 µM],3,-18%
S=C(NCC1CCCO1)Nc1ccc(Nc2ccccc2)cc1 (centres undefined),?,-1%,-2%,-4,-11%
O=S(=O)(/N=C(\Sc1ccccc1)c1ccccc1)c1ccc(Cl)cc1,2.4µM*,2%,-2%,.,-12%
